According to PubChem BioAssay (EPA / NIEHS):
Calls of active or inactive are those of the source. How the source made its calls: active means hit-call score of the fitted dose curve at least 0.9, where 1 is the maximum; inactive means score below 0.9.

Assays:
Settings in all cases: mRNA level, 48 h; actives raise or lower the signal
[1] = read-out: CYP4A11 (gene 1579); experiment: LTEA_HepaRG_CYP4A11: Life Technologies and Expression Analysis (LTEA) Assay for CYP4A11 using HepaRG (AID 2283486)
In short: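 Readout is CYP4A11 mRNA induction or suppression (qRT-PCR, ACTB/GAPDH/POLR2A normalization) in human HepaRG cells after 48 h chemical treatment, concentrations to 100 uM in 0.5% DMSO, fitted bidirectionally against vehicle.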

[2] = read-out: Cytochrome P450 3A4 (Homo sapiens) (UniProt P08684); experiment: LTEA_HepaRG_CYP3A4: Life Technologies and Expression Analysis (LTEA) Assay for CYP3A4 using HepaRG (AID 2283487)
In short: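 CYP3A4 transcript measured by TaqMan qRT-PCR and normalized to three housekeeping genes after 48 h chemical exposure of human HepaRG cells. Top concentration 100 uM, half-log steps, 0.5% DMSO vehicle; gain or loss fitted against DMSO baseline.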

[3] = read-out: DNA damage-inducible transcript 3 (DDIT3), DDIT3 (gene 1649); experiment: LTEA_HepaRG_DDIT3: Life Technologies and Expression Analysis (LTEA) Assay for DNA damage-inducible transcript 3 (DDIT3) using HepaRG (AID 2283488)
In short: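 DDIT3 transcript was quantified by qRT-PCR with ACTB/GAPDH/POLR2A normalization after 48 h chemical treatment of differentiated HepaRG cells in 0.5% DMSO. Dosing was eight-point, half-log, top 100 uM, duplicate wells. Curves fitted bidirectionally versus DMSO.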

[4] = read-out: Pro-epidermal growth factor (Homo sapiens) (UniProt P01133); experiment: LTEA_HepaRG_EGF: Life Technologies and Expression Analysis (LTEA) Assay for Epidermal growth factor (EGF) using HepaRG (AID 2283489)
In short: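 EGF expression changes in human HepaRG cells are scored by bidirectional fitting relative to 0.5% DMSO controls. Chemicals are tested at eight half-log concentrations up to 100 uM for 48 h in serum-free induction medium.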

[5] = read-out: Early growth response protein 1 (EGR1) transcription factor, EGR1 (gene 1958); experiment: LTEA_HepaRG_EGR1: Life Technologies and Expression Analysis (LTEA) Assay for Early growth response protein 1 (EGR1) transcription factor using HepaRG (AID 2283490)
In short: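 EGR1 expression change in human HepaRG after 48 h chemical exposure, assessed by housekeeping-normalized qRT-PCR; concentration-response up to 100 uM, fitted in both directions against DMSO controls.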

[6] = read-out: Ezrin (EZR), EZR (gene 7430); experiment: LTEA_HepaRG_EZR: Life Technologies and Expression Analysis (LTEA) Assay for Ezrin (EZR) using HepaRG (AID 2283491)
In short: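 HepaRG, 48 h chemical exposure, 8-pt half-log series from 100 uM, 0.5% DMSO vehicle, duplicates. Read-out: EZR mRNA by TaqMan qRT-PCR (Fluidigm array), housekeeping-normalized; bidirectional curve fit vs DMSO baseline.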

[7] = read-out: Cytochrome P450 3A7 (Homo sapiens) (UniProt P24462); experiment: LTEA_HepaRG_CYP3A7: Life Technologies and Expression Analysis (LTEA) Assay for CYP3A7 using HepaRG (AID 2283492)
In short: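 Cells were thawed, plated, cultured 48 h, then treated for a further 48 h with chemicals (eight-point half-log series from 100 uM, 0.5% DMSO). RNA was isolated and CYP3A7 expression quantified by qRT-PCR normalised to ACTB, GAPDH and POLR2A.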

[8] = read-out: CYP3A5 (gene 1577); experiment: LTEA_HepaRG_CYP3A5: Life Technologies and Expression Analysis (LTEA) Assay for CYP3A5 using HepaRG (AID 2283493)
In short: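 mRNA levels were quantified by qRT-PCR on Fluidigm arrays and normalized to three housekeeping genes. Differentiated HepaRG cells received 48 h exposure (top 100 uM, half-log steps, 0.5% DMSO vehicle, duplicate); bidirectional fitting versus DMSO.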

[9] = read-out: Cytochrome P450 4A22 (Homo sapiens) (UniProt Q5TCH4); experiment: LTEA_HepaRG_CYP4A22: Life Technologies and Expression Analysis (LTEA) Assay for Cytochrome P450 4A22 (CYP4A22) using HepaRG (AID 2283495)
In short: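 Cryopreserved HepaRG cells, plated and cultured 48 h, then switched to serum-free induction medium and treated 48 h (duplicates, up to 100 uM, half-log steps, 0.5% DMSO). Expression change of CYP4A22 was fitted bidirectionally against vehicle.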

[10] = read-out: Cytochrome P450 7A1 (Homo sapiens) (UniProt P22680); experiment: LTEA_HepaRG_CYP7A1: Life Technologies and Expression Analysis (LTEA) Assay for Cytochrome P450 7A1 (CYP7A1) using HepaRG (AID 2283496)
In short: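 HepaRG, 48 h exposure, 8-pt half-log series from 100 uM, 0.5% DMSO vehicle, duplicates. Readout: TaqMan qRT-PCR mRNA vs three housekeeping genes; bidirectional curve fit against DMSO baseline.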

[11] = read-out: Glutathione S-Transferase (GSTA2), GSTA2 (gene 2939); experiment: LTEA_HepaRG_GSTA2: Life Technologies and Expression Analysis (LTEA) Assay for Glutathione S-Transferase (GSTA2) using HepaRG (AID 2283497)
In short: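 Oxidative-stress marker GSTA2 is quantified by TaqMan qRT-PCR in HepaRG cultures treated 48 h across an eight-point range to 100 uM. Expression is normalized to endogenous controls and compared with 0.5% DMSO vehicle.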

[12] = read-out: Glutamate-cysteine ligase catalytic (GCLC), GCLC (gene 2729); experiment: LTEA_HepaRG_GCLC: Life Technologies and Expression Analysis (LTEA) Assay for Glutamate-cysteine ligase catalytic (GCLC) using HepaRG (AID 2283498)
In short: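 Oxidative-stress marker GCLC is measured as mRNA change in human HepaRG liver cells after 48 h chemical treatment in 0.5% DMSO, eight concentrations from 100 uM. Activity is fitted bidirectionally against vehicle.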

[13] = read-out: Glutamate-cysteine ligase regulatory (GCLM), GCLM (gene 2730); experiment: LTEA_HepaRG_GCLM: Life Technologies and Expression Analysis (LTEA) Assay for Glutamate-cysteine ligase regulatory (GCLM) using HepaRG (AID 2283500)
In short: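 GCLM expression quantified by qRT-PCR, normalized to three housekeeping genes, after 48 h chemical treatment of HepaRG cells in duplicate at 8 concentrations (top 100 uM, half-log steps, 0.5% DMSO). Changes fitted both directions against vehicle.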

[14] = read-out: Glutathione S-transferase M3 (GSTM3), GSTM3 (gene 2947); experiment: LTEA_HepaRG_GSTM3: Life Technologies and Expression Analysis (LTEA) Assay for Glutathione S-transferase M3 (GSTM3) using HepaRG (AID 2283501)
In short: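 Changes in GSTM3 expression, an oxidative-stress marker, were scored by bidirectional curve fitting against 0.5% DMSO vehicle. Human HepaRG cultures received chemicals for 48 h in duplicate, highest concentration 100 uM with half-log dilutions.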

[15] = read-out: Heat shock 70 kDa protein 1 (HSPA1A), gene 3303; experiment: LTEA_HepaRG_HSPA1A: Life Technologies and Expression Analysis (LTEA) Assay for Heat shock 70 kDa protein 1 (HSPA1A) using HepaRG (AID 2283502)
In short: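 HSPA1A expression measured by qRT-PCR with ACTB/GAPDH/POLR2A normalization; curves fitted in both directions relative to DMSO vehicle. Exposure: 48 h in HepaRG cells, duplicate 8-point half-log series from 100 uM, 0.5% DMSO, serum-free induction medium.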

[16] = read-out: Hypoxia-inducible factor 1-alpha (Homo sapiens) (UniProt Q16665); experiment: LTEA_HepaRG_HIF1A: Life Technologies and Expression Analysis (LTEA) Assay for Hypoxia-inducible factor 1 (HIF1A) Trancription factor using HepaRG (AID 2283503)
In short: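 HIF1A transcript level read by qRT-PCR (ACTB, GAPDH, POLR2A normalization) after 48 h chemical exposure of HepaRG cultures. Eight half-log concentrations, top 100 uM, 0.5% DMSO vehicle, duplicates; bidirectional curve fit against DMSO baseline.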

[17] = read-out: 3-Hydroxy-3-Methylglutaryl-CoA Synthase 2 (HMGCS2), HMGCS2 (gene 3158); experiment: LTEA_HepaRG_HMGCS2: Life Technologies and Expression Analysis (LTEA) Assay for 3-Hydroxy-3-Methylglutaryl-CoA Synthase 2 (HMGCS2) using HepaRG (AID 2283504)
In short: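 Expression of HMGCS2 in human HepaRG liver cells is measured by qRT-PCR 48 h after dosing (highest 100 uM, half-log series, 0.5% DMSO). Values come from bidirectional concentration-response fitting with DMSO as baseline.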

[18] = read-out: HGF (gene 3082); experiment: LTEA_HepaRG_HGF: Life Technologies and Expression Analysis (LTEA) Assay for Hepatocyte Growth Facto (HGF) using HepaRG (AID 2283505)
In short: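 Gain or loss of HGF mRNA in human HepaRG liver cells after 48 h chemical exposure; eight concentrations up to 100 uM with 0.5% DMSO vehicle, quantified by TaqMan qRT-PCR.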

[19] = read-out: Fatty Acid-Binding Protein 1 (FABP1), FABP1 (gene 2168); experiment: LTEA_HepaRG_FABP1: Life Technologies and Expression Analysis (LTEA) Assay for Fatty Acid-Binding Protein 1 (FABP1) using HepaRG (AID 2283494)
In short: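 Values reflect bidirectional concentration-response fitting of FABP1 mRNA change against 0.5% DMSO controls. Human HepaRG cultures received eight half-log doses (top 100 uM) for 48 h; expression quantified by TaqMan qRT-PCR with housekeeping-gene normalization.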

[20] = read-out: growth arrest and DNA damage 45 (GADD45G), GADD45G (gene 10912); experiment: LTEA_HepaRG_GADD45G: Life Technologies and Expression Analysis (LTEA) Assay for growth arrest and DNA damage 45 (GADD45G) using HepaRG (AID 2283499)
In short: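 Human hepatic HepaRG line treated 48 h with chemicals (eight concentrations, half-log steps from 100 uM); transcript induction or repression of GADD45G scored by qRT-PCR versus DMSO vehicle.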

Measured: AC50

Chain of Cytochrome P450 3A4 (Homo sapiens) (P08684 whole entry, looked up): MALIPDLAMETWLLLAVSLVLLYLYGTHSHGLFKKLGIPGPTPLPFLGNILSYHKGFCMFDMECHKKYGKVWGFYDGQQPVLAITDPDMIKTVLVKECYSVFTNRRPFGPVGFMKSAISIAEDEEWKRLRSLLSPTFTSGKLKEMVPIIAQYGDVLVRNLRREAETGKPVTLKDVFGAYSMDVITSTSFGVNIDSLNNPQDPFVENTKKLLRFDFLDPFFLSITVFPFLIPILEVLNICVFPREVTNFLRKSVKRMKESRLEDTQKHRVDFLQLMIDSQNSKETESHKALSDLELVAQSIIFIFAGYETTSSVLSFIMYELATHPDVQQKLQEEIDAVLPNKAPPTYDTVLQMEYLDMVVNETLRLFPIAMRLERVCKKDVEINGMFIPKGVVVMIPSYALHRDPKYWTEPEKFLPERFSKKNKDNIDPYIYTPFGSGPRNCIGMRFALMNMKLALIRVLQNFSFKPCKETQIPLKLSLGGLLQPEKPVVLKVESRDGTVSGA
Chain of Hypoxia-inducible factor 1-alpha (Homo sapiens) (Q16665 whole entry, looked up): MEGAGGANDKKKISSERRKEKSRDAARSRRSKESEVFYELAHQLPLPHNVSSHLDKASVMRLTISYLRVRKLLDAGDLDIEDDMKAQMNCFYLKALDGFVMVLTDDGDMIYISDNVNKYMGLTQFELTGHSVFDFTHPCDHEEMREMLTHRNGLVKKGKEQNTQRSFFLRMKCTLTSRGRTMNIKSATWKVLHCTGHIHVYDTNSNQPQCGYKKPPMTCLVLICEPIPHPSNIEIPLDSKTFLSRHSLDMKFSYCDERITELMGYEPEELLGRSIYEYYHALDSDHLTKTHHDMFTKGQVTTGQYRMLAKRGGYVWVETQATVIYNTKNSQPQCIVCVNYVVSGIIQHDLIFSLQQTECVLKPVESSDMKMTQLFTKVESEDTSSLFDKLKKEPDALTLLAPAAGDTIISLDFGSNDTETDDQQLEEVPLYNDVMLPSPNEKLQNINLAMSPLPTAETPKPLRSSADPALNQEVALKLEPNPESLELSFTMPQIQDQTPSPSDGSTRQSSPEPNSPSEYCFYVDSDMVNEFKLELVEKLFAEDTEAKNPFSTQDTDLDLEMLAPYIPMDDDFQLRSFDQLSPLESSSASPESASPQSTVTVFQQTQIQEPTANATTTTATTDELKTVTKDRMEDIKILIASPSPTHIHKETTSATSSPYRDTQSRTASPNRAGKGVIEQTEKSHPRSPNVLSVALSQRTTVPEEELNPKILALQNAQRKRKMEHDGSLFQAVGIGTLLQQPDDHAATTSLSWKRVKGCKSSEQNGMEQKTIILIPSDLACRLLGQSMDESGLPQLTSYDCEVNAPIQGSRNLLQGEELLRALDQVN
Chain of Cytochrome P450 3A7 (Homo sapiens) (P24462 whole entry, looked up): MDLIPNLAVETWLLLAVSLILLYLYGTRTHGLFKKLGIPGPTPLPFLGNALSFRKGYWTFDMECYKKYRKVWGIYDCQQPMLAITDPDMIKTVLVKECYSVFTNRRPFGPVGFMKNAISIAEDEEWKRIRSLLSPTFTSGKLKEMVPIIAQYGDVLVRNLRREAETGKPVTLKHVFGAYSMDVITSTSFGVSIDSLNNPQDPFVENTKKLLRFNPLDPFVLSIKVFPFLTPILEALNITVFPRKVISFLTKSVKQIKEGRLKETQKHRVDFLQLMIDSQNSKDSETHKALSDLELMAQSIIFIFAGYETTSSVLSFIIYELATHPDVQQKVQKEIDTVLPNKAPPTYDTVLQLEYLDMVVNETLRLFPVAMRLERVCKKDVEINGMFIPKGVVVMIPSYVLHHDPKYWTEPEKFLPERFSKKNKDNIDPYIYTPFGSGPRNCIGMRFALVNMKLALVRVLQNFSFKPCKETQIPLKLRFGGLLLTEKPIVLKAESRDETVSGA

Cc1ccc(C(C)(C)C)c(O)c1
inactive: [1] | [2] | [3] | [4] | [5] | [6] | [7] | [8] | [9] | [10] | [11] | [12] | [13] | [14] | [15] | [16] | [17] | [18]

OCC(CO)n1cnc(-c2ccc(F)cc2)c1-c1ccnc(Oc2ccccc2)n1
active: [1] 16.9 µM | [2] 3.72 µM | [5] 20.7 µM | [7] 7.88 µM | [9] 16.6 µM | [15] 37 µM
inactive: [3] | [4] | [6] | [8] | [10] | [11] | [12] | [13] | [14] | [16] | [17] | [18]

Cc1ccc(-c2cc(C(F)(F)F)nn2-c2ccc(S(N)(=O)=O)cc2)cc1
active: [1] 6 µM | [3] 68.8 µM | [8] 82 µM | [19] 50 µM | [11] 82.1 µM | [12] 50 µM | [20] 67.5 µM | [17] 73.7 µM
inactive: [4] | [5] | [6] | [9] | [10] | [13] | [14] | [15] | [16] | [18]

OCC(O)CO
inactive: [1] | [2] | [3] | [4] | [5] | [6] | [7] | [8] | [9] | [10] | [11] | [12] | [13] | [14] | [15] | [16] | [17] | [18]
